# Compound activity (PubChem BioAssay)
# KB-V1 MDR tox: KB-V1 MDR subline cytotoxicity. 400,000 compounds, 3.4% hits. AID 1347076. Potency, µM (doses to about 46.1 µM), hits mostly cytotoxic. KB-V1 MDR cells viability, CellTiter-Glo, 72 h; note: % is set by controls: 0 for no effect and ±100 for the full control effect; nearly all actives have a fitted effect of over 60% in size
#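 Compound-treated KB-V1 multidrug-resistant cells, 72 h, 37 degrees C; viability by CellTiter-Glo. Fitted qHTS curves give the values.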
# SW480 rerep: induces DNA re-replication in SW480 colon adenocarcinoma cells. SW480 DNA re-replication, Hoechst DNA content imaging, 48 h. Potency, µM (doses to about 46.1 µM), for the others: at the highest dose re-replication activation, hits mostly activators. 340,000 compounds, 1.8% hits; note: % of control where 0% means no effect; nearly all actives have a fitted effect of over 55% in size
#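 Treated cells incubate 48 hr (37 C, 5% CO2), are stained 40 min with Hoechst, and nuclear fluorescence is enumerated; a rise in nuclei with high DNA signal marks re-replication.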
# HT1080NT lethal: kills 2HG-producing HT-1080-NT fibrosarcoma cells; HT-1080-NT fibrosarcoma viability, CellTiter-Glo ATP luminescence, 48 h; Potency, µM (highest dose often 46.1 µM), without a hit: at the highest dose activity, negative = less viability, hits mostly cytotoxic; 360,000 compounds, 1.6% hits; AID 686970;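 note: NT is the 2HG producing partner of a matched IDH1 knockdown line; 0% = DMSO-treated cells and -100% = media-only wells without cells; nearly all actives have a fitted effect of over 55% in size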
#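 HT-1080-NT fibrosarcoma cells (2HG-overproducing), 750 cells/well in RPMI with 5% FBS, dosed after 2 h and incubated 48 h at 37C. CellTiter-Glo luminescence normalized to DMSO and no-cell wells; concentration-response curves fitted and classed.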
# KB-3-1 tox: KB-3-1 parental cell cytotoxicity; KB-3-1 viability, CellTiter-Glo ATP luminescence, 72 h; Potency, µM (series often up to 46.1 µM), most hits filed as cytotoxic; 400,000 compounds, 1.4% hits; AID 1347075; note: % is set by controls: 0 for no effect and ±100 for the full control effect; nearly all actives have a fitted effect of over 60% in size
#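 Parental KB-3-1 viability, qHTS format: 72 h compound exposure, 37 °C; CellTiter-Glo; media-only wells and DMSO plates as controls; concentration-effect fits on corrected data.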
# HT1080 IDH1KD tx: HT-1080 IDH1 knockdown cell toxicity (counter line) | 360,000 compounds, 2% hits | AID 686971 | HT-1080 IDH1 knockdown viability, ATP luminescence, 48 h | Potency, µM (titrated, usually from 46.1 µM), without a hit: at the top dose activity, negative = toxicity, actives largely listed as cytotoxic;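 note: 0% = DMSO wells and -100% = cell-free medium wells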
#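 In this qHTS, HT-1080 cells depleted of IDH1 are exposed for 48 h at 37 °C to compound titrations. Toxicity is scored from CellTiter-Glo luminescence, with DMSO as full viability and medium alone as none.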
# MCF10A rereplic: DNA re-replication induction in MCF 10a cells; MCF 10A DNA re-replication, Hoechst nuclear intensity, 48 h; 350,000 compounds, 2.9% hits; Potency, µM (doses to about 46.1 µM), without a hit: top-dose activity, positive = re-replication, hits mostly activators; note: % of control where 0% means no effect; nearly all actives have a fitted effect of over 50% in size
# Numbers without * were called inactive; i = inactive; ? = inconclusive; nt = no result shown; [ ] = dose if it differs, or a comment. An excerpt weighted towards active compounds, which were near 7.9% of everything screened. Calls come from the whole dose curve; as a rule, active = well fitted curve in the direction sought with a large enough effect; inconclusive = small, poorly fitted or top-dose-only effect, or another doubt; inactive = no such curve, though single readings can be large; an effect the other way counts as inactive or inconclusive. Potency is the fitted concentration of half-maximal effect.
SMILES,KB-V1 MDR tox,SW480 rerep,HT1080NT lethal,KB-3-1 tox,HT1080 IDH1KD tx,MCF10A rereplic
CCc1ccc(NC(=O)C2CC(=O)Nc3ncnn32)cc1 (centres undefined),i,-2.1%,-4.5%,i,-4.9%,2.6%
COc1ccc(-n2nnnc2SCC(=O)Nc2cccc(NC(C)=O)c2)cc1OC,i,1.4%,-0.4%,i,-0.2%,2.6%
COC(=O)C1OC(OC2CC[C@]3(C)C(CC[C@@]4(C)[C@@H]3CC=C3[C@@H]5CC(C)(C)CC[C@]5(C(=O)OC5OC(CO)C(O)C(O)C5O)CC[C@]34C)C2(C)C)C(O)C(O)C1O[C@H]1OCC(O)C(O)C1O (some centres undefined),i,-3.5%,?,i,?,?
CC(C)N1C(=O)S/C(=C\c2ccc(-c3ccc(Cl)c(C(=O)O)c3)o2)C1=O,i,1.2%,-23.1%,i,-17.1%,?
Cc1c(C(=O)CN2CCN(c3ccccc3)CC2)c2ccccc2n1C,i,-8.4%,-18.6%,i,-10.9%,9.6%
O=C(C[n+]1csc2ccccc21)c1ccccc1,i,nt,nt,i,nt,nt
O=C(Cn1c(-c2ccccc2)c[n+]2ccsc12)c1ccc([N+](=O)[O-])cc1,i,4.3%,?,20.6µM*,?,18.4%
Cc1cc(C)c(/C=N/NC(N)=O)c(C)c1/C=N/NC(N)=O,?,-1.1%,4.6%,3.66µM*,11.1%,?
Oc1ccccc1C1OCC2(CO1)COC(c1ccccc1O)OC2 (centres undefined),i,-2.0%,0.1%,?,-9.0%,5.5%
Cc1ccc(-n2[nH]c(C)c(/C=N/Nc3ccc([N+](=O)[O-])cc3[N+](=O)[O-])c2=O)cc1,16.4µM*,?,?,?,23.1µM*,26.5%
CC(C)N(C(=O)[C@H]1C[C@H](CC(=O)NCCN2CCOCC2)C(=O)N2CCc3c([nH]c4cc(-c5ccco5)ccc34)[C@]12C)C(C)C,i,16.4µM*,-21.3%,i,-12.7%,-38.5%
COc1ccc(Nc2nc(NCc3ccco3)nc(N)c2[N+](=O)[O-])cc1,i,-70.6%,0.5%,i,7.1%,-22.2%
CC(NS(=O)(=O)c1ccc(Br)cc1)C(=O)NCc1ccco1 (centres undefined),i,-13.9%,-9.1%,i,3.9%,-9.3%
Cc1c(OC(C)C(=O)NC(Cc2c[nH]c3ccc(O)cc23)C(=O)O)ccc2c1oc(=O)c1ccccc12 (centres undefined),i,-7.9%,-3.3%,i,-2.2%,-1.4%
Cc1ccc(CN2C(=O)[C@H]3Cc4c([nH]c5ccccc45)C(C)(C)N3C2=O)cc1,i,?,nt,?,nt,20.6µM*
Cc1cc(N=Nc2c(O)c3ccccc3[nH]c2=O)ccc1N=Nc1ccc(C(=O)N(C)C)cc1,i,-2.6%,0.6%,i,-2.5%,14.5%
COc1ccccc1OCC(=O)OCC(=O)NC1CCCCC1,i,0.8%,2.2%,i,-8.9%,-0.9%
O=C(Cn1nnc(-c2ccccc2)n1)N=Nc1c(O)[nH]c2ccccc12,i,0.3%,-1.0%,i,3.2%,10.1%
Cc1ccc2nc(-c3ccc(NC(=O)CSc4nc(N)cc(=O)[nH]4)cc3)sc2c1,i,3.66µM*,9.2µM*,?,11.6µM*,10.3%
C/C(=N\N)c1c(-c2ccccc2)c2cc(C)ccc2[nH]c1=O,i,?,13.3%,i,9.9%,5.4%
CO/N=C1\CCCc2c(C(=O)NN)sc(SC)c21,i,?,16.4µM*,i,16.4µM*,16.4µM*
Cc1[nH]c2ccc(C(=O)N3CCN(c4cccc(Cl)c4)CC3)cc2c1C,?,?,?,?,7.31µM*,?
Cn1cnnc1SCC(=O)N1N=C(c2ccc(Cl)cc2)CC1c1ccco1 (centres undefined),i,2.2%,12.8%,i,15.0%,?
Clc1ccc(OCc2nn3c(-c4ccncc4)nnc3s2)cc1,10.3µM*,-7.2%,2.0%,i,23.8%,12.4%
CC1(C(=O)NCc2ccccc2Br)CCN1Cc1c(F)cccc1F (centres undefined),?,nt,-12.6%,i,-17.5%,nt
SMILES,KB-V1 MDR tox,SW480 rerep,HT1080NT lethal,KB-3-1 tox,HT1080 IDH1KD tx,MCF10A rereplic
CC(C)(Oc1ccc(Cl)cc1)C(=O)N(Cc1ccccc1)c1ccccn1,14.6µM*,?,5.1%,i,4.9%,8.0%
COc1ccc(C)cc1S(=O)(=O)N(C)CC(=O)N1CCCC1,i,2.31µM*,6.9%,i,15.0%,1.6%
COC(=O)CSc1nc2c(c(-c3ccc(O)cc3)c1C#N)CCCC2,i,?,-14.0%,i,-23.4%,18.4µM*
N#Cc1cc(N2CCCCC2)c([N+](=O)[O-])cc1C#N,i,11.3%,0.7%,i,0.8%,?
CC1CCCN(c2nc3c(c(=O)[nH]c(=O)n3C)n2CCSc2nc3ccccc3o2)C1 (centres undefined),i,-18.0%,0.2%,i,0.0%,18.0%
CC(C)C[C@H](NC(=O)Nc1cccc(Br)c1)C(=O)O,i,0.0%,19.1%,i,16.5%,0.2%
CCOc1ccc(C2c3cc(OC)c(OC)cc3CC(=O)N2c2ccc(OC)cc2)cc1 (centres undefined),?,14.6µM*,?,18.4µM*,?,124.0%
Cc1ccc(C)c(S(=O)(=O)C(C#N)c2nc3ccccc3nc2N2CCCC2)c1 (centres undefined),i,-5.0%,10.0%,i,9.9%,15.5%
CCCC1=Nc2cc(C(=O)NCc3ccc(OC)cc3)ccc2Sc2ccc(C)cc21,?,nt,nt,i,nt,nt
CCCOc1ccc(C2=NNC(=O)CC2)cc1,0.206µM*,-90.4%,3.3%,i,9.7%,11.5%
CCC1CN2CCc3cc(OC)c(OC)cc3C2CC1CC1c2cc(OC)c(OC)cc2CCN1C(=O)C(Cc1c[nH]c2ccccc12)NC(=O)OC(C)(C)C (centres undefined),i,?,-12.8%,?,-19.0%,?
CCOC(=O)c1c(C)[nH]c(C(=O)OCC(=O)N(C)CC(=O)Nc2ccccc2Cl)c1C,13µM*,?,-3.5%,i,-5.0%,8.5%
O=C(NNCc1ccccc1)c1ccccc1,i,3.9%,3.4%,i,4.7%,-1.1%
C=CCNc1nc(Cl)nc(Nc2ccc(OC)cc2)n1,13µM*,-6.0%,?,i,-27.5%,2.7%
C=CCN(CC=C)C(=S)NC(=O)c1ccc(OC)cc1,16.4µM*,0.7%,-1.8%,i,6.2%,-1.8%
O=S(Cc1ccc(Br)cc1)Cc1nnc(SCc2ccc(Cl)cc2)n1-c1ccccc1 (centres undefined),2.31µM*,-4.3%,-2.7%,?,-21.5%,?
O=C(Nc1cccn(Cc2c(Cl)cccc2Cl)c1=O)c1c(Cl)cccc1Cl,3.66µM*,20.2%,-8.3%,20.6µM*,-9.1%,2.3%
